Results on three compounds are retold here after ChEMBL document CHEMBL3988442, “University of Dundee, Small-Polar-MMV Screening Library” (2021).

Structures are written as SMILES.

Assay [1] concerns the target T1, Aspartate--tRNA(Asp/Asn) ligase (Mycobacterium tuberculosis (strain ATCC 25618 / H37Rv)) (UniProt P9WFW3). Note: in the data most compounds retested in dose-response had high values.
T1 sequence (whole entry): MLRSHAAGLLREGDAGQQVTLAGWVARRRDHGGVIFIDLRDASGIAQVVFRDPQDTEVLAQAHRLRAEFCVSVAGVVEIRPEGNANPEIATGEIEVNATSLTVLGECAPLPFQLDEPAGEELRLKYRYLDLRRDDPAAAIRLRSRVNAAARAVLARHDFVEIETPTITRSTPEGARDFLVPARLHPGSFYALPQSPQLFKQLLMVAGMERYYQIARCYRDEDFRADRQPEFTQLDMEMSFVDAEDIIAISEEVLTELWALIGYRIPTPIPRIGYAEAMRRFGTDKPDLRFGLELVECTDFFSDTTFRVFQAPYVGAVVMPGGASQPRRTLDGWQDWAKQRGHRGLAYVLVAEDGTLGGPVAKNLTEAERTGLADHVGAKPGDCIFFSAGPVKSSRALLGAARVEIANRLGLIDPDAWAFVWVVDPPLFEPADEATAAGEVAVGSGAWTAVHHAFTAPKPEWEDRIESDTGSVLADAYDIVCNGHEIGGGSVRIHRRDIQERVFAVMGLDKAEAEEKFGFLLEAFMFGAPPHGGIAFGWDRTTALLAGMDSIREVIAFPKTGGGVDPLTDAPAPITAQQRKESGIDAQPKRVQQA
Kind of assay: Assay for Asp RNA synthetase-1 from Mycobacterium tuberculosis. Details: scale not given: direction of the effect not stated beside the values. It counts as functional. The conditions noted are these: 30 µM.

The target in assay [2] is Shiga toxin 2 (Escherichia coli O157:H7) (UniProt P09385+P09386). Kind of assay: E. coli 0.157:H7 Shiga Toxin SOP - stx2 screening assay. It counts as functional. Further details: scale not given: direction of the effect not stated beside the values. The conditions noted are these: 30 µM.

For `CCOc1cccc(NS(=O)(=O)c2cc(C)c(C(=O)O)s2)c1`, the figures for the Percent Effect in assay [1] and in assay [2] were 1.62% and -10.3%, respectively.

For `O=C(NCCCn1cccn1)C1(c2ccc(Br)cc2)CC1`, the Percent Effect in assay [1] came out at 0.575%; in assay [2], 8.42%.

Consider `Cc1nnc(NC(=O)NCc2ccc(N3CCN(C)CC3)nc2)s1`, for which the Percent Effect is 3.74% in assay [1] and 24.2% in assay [2].
